D2 PAM-1 = potentiates the human D2 dopamine receptor allosterically; P14416; DiscoveRx D2 beta-arrestin cells, luminescence, 90 min; 100% = 57 uM dopamine signal; potentiation, % (test concentration not listed); hit rate 0.23% among 360,000; AID 624464; in the data active = potentiation above about 50%
Target sequence (P14416 whole entry, looked up): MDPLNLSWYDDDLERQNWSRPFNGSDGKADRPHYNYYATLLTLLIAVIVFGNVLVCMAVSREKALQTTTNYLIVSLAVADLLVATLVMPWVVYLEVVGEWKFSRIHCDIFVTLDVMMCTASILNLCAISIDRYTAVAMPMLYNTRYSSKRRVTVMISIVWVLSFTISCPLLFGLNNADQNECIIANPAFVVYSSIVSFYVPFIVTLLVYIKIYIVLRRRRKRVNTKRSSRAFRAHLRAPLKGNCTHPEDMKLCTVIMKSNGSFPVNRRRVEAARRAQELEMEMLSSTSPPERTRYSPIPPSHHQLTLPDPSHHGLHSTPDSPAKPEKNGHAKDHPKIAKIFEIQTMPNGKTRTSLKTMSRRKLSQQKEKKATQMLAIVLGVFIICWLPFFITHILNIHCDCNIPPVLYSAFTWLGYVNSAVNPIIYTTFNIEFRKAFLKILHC
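D2 cells co-treated with compound plus 50 nM dopamine (EC20) for 90 min at 37 deg C to detect potentiation. Beta-arrestin recruitment was read as enzyme-fragment luminescence after 1 h at ambient temperature. Full response was set by 57 uM dopamine.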
D2 ag-1 = human D2 receptor agonism in beta-arrestin assay; P14416; DiscoveRx PathHunter D2 beta-arrestin, luminescence, 90 min; 100% = 57 uM dopamine signal; activation, % (test concentration not listed); hit rate 0.084% among 360,000; in the data active = activation above about 40%
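Agonist mode: compounds alone added to overnight-plated D2 PathHunter cells for 90 min at 37 C, with 57 uM final dopamine (EC100) defining full response. Beta-arrestin recruitment detected by chemiluminescent reagent, read after 1 h at ambient temperature.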
D2 ag-2 = activates the human D2 dopamine receptor. P14416. HEK293 T-REx D2 cells, calcium flux agonist mode. activation, % at 2 µM. hit rate 0.53% among 340,000;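 active = activation over 3 SD above normal in the single-dose calcium agonist read, cut at about 30% in these data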; note: 0% is about no effect
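In this primary screen, compounds producing a positive calcium signal within 180 s of addition to tetracycline-induced, force-coupled HEK293 Trex D2 cells are flagged; cells are dye-loaded with a no-wash calcium kit beforehand.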
D2 PAM-2 = D2 dopamine receptor (human) potentiation; P14416; HEK293 T-REx D2, calcium flux, EC20 dopamine potentiation; potentiation, % at 10 µM; hit rate 0.34% among 340,000; AID 485347;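 active = potentiation over 3 SD above the plate norm, cut at about 30% in these data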; note: 0% is about no effect
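Cells plated with tetracycline inducer and held overnight at 30 C; calcium dye loaded 30–90 min at room temperature; baseline taken, compound added and read 180 s; EC20 dopamine then added and read 180 s.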
D2 antag = antagonists of human D2 dopamine receptor. inhibition, % at 10 µM. HEK293 TREx D2 cells, calcium flux, dopamine EC80. P14416. AID 485344. hit rate 2% among 340,000; in the data active = inhibition above about 30%; inactive = below that, where a call was filed; note: 0% is about no effect
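Compounds are added to dye-loaded, induced HEK293 T-REx cells coupled to calcium release via D2; after a 3 min kinetic read an EC80 dopamine stimulus is given and fluorescence is recorded for 3 more min.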
* = called active by the depositor; ? = inconclusive; nt = no result shown. The list is not random: actives were taken first. Their share in the collection is about 2.4%.

SMILES | D2 PAM-1 | D2 ag-1 | D2 ag-2 | D2 PAM-2 | D2 antag
O=S1(=O)N(Cc2ccccc2Cl)CCCN1Cc1ccccc1Cl | nt | nt | 0.4 | 5.8 | nt
CCOc1ccc(CN(CCc2ccc3c(c2)OCO3)Cc2cccc(Br)c2)cc1 | nt | nt | nt | 1.0 | nt
OC1(c2ccc(F)cc2)CCNC1 (centres undefined) | -8.4 | -4.1 | -0.4 | -6.5 | 86.3*
COc1ccccc1CN1CCN(C(=O)COc2ccccc2)CC1 | -37.3 | -1.8 | -1.3 | -12.3 | 33.0*
O=C(CCCN1CCC2(CC1)C(=O)NCN2c1ccccc1)c1ccc(F)cc1 | nt | nt | 75.8* | nt | 71.3*
O=C(Nc1ccc(OC(F)(F)F)cc1)c1cccn(Cc2ccccc2Cl)c1=O | nt | nt | 4.0 | -0.9 | nt
CC(C)(C)C(=O)OC[N+](C)(C)CCOC(=O)C(O)(c1ccccc1)C1CCCC1 (centres undefined) | -15.4 | 10.6 | -0.3 | -7.8 | 19.4
Cc1ccsc1C(=O)C1CCCN(Cc2cnc(N3CCCC3)s2)C1 (centres undefined) | -5.2 | -1.4 | 1.2 | -8.4 | 38.9*
Cc1ccc(C(C)C)c(OCC#CCN2CCCC2)c1 | 61.5* | 3.5 | -1.0 | -25.6 | 34.7*
N=Cc1c(O)n(-c2ccccc2)c(=O)n(-c2ccccc2)c1=O | 63.8* | -6.1 | 1.1 | 24.5 | -9.0
C=CCn1c(O)c(C(CC)=NC2CC2)c(=O)[nH]c1=O | 11.0 | -0.3 | 0.2 | -12.1 | 39.3*
COc1cccc(CNCCc2c[nH]c3ccccc23)c1 | -23.3 | 3.4 | 1.8 | -20.9 | 46.3*
CCOC(=O)C(NC(=O)CCl)(Nc1ccc(C(O)(C(=O)OCC)C(F)(F)F)cc1)C(F)(F)F (centres undefined) | -8.2 | -2.9 | 0.3 | 2.9 | -1.3
CCOc1ccc(CN(CCc2ccc3c(c2)OCO3)Cc2ccc(CC)cc2)cc1 | nt | nt | 3.9 | 0.2 | nt
Cc1ccc(NC(=O)CN2C(=O)CN=C(c3ccccc3)c3ccccc32)c(C)c1 | nt | nt | 0.4 | -4.7 | nt
CC(C)N1CCOC(c2ccc(O)c(O)c2)C1 (centres undefined) | 59.7* | 83.0* | nt | nt | nt
Nc1c(C(=O)Nc2ccc(Cl)c(C(F)(F)F)c2)sc2nc3c(cc12)N1CCC3CC1 | nt | nt | -0.5 | -1.9 | nt
Cc1[nH]c2ccccc2c1C(=O)CN1CC=C(c2ccccc2)CC1 | -8.4 | -3.1 | 3.5 | -28.0 | 10.0
CC(=NCCN1CCOCC1)c1c(O)n(Cc2ccccc2)c(=O)[nH]c1=O | -5.7 | 0.8 | -0.2 | -0.3 | -6.9
O=C1NC(=O)N(c2ccccc2F)C(=O)/C1=C/c1ccc(Sc2nc3ccccc3[nH]2)o1 | -6.3 | -4.6 | 18.6 | 9.8 | 44.0*
c1ccc2c(c1)Nc1ccccc1S2 | 67.8* | ? | 2.1 | 4.1 | -12.9
COc1ccc(CNC(=O)CCC(=O)N2C[C@H]3C[C@H](C2)c2cccc(=O)n2C3)cc1OC | -25.7 | -2.8 | 0.4 | -1.7 | 36.4*
O=[N+]([O-])c1ccccc1CN1CC=C(c2ccc(F)cc2)CC1 | -5.8 | -5.1 | -0.2 | -1.2 | 17.9
CC(C)NC(C)C(=O)c1ccc2ccccc2c1 (centres undefined) | -19.7 | -12.3 | -0.9 | 18.7 | 46.0*
CCCCc1nc2ccccc2c(=O)n1-c1cccc(OC)c1 | nt | nt | -2.5 | 9.7 | nt
SMILES | D2 PAM-1 | D2 ag-1 | D2 ag-2 | D2 PAM-2 | D2 antag
Cc1ccnc(-n2c(-c3ccccc3)nc3ccccc3c2=O)c1 | -10.5 | -0.4 | -0.4 | 16.4 | 33.0*
Nc1c(Br)cc2c3c(cccc13)-c1ccccc1-2 | 59.5* | 7.3 | nt | nt | nt
COC(=O)C(O)(c1ccc(NC(=S)NC(=O)c2ccc(Cl)cc2Cl)cc1)C(F)(F)F (centres undefined) | -31.6 | -6.3 | 10.8 | 32.0* | -0.1
CC(C)[C@H]1C(=O)N2CCC[C@H]2[C@]2(O)O[C@](NC(=O)[C@@H]3C=C4c5cccc6[nH]cc(c56)C[C@H]4N(C)C3)(C(C)C)C(=O)N12 | 65.9* | 79.5* | 83.6* | -31.5 | 88.5*
CCCCn1nnnc1C(C1CC1)N1CCC(n2c(=O)[nH]c3ccccc32)CC1 (centres undefined) | 2.5 | 11.7 | nt | nt | nt
CSc1ccc(CN2CCN(C(=O)Cc3ccccc3)CC2)cc1 | -9.5 | -6.2 | nt | nt | nt
Cc1ccc(-n2c(/C=C/c3cccc4ccccc34)nc3ccccc3c2=O)cc1 | nt | nt | 0.0 | -9.6 | nt
O=c1cccc2n1CC1CC2CN(C(c2ccccc2)c2sc3ncnn3c2O)C1 (centres undefined) | -1.2 | -1.7 | 1.3 | 4.1 | 31.6*
CC1CCN(CC#CCOc2ccc(Cl)cc2)CC1 | -2.1 | -2.3 | 0.6 | -24.4 | 86.3*
CN1CCN(c2ccc([N+](=O)[O-])c(NCc3ccco3)c2)CC1 | -43.2 | -1.9 | -0.6 | -18.0 | 52.7*
Cc1cc(C)cc(N2C(=O)NC(=O)/C(=C\c3cccn3-c3ccc(Cl)cc3)C2=O)c1 | -7.4 | 0.6 | -0.4 | 8.8 | 37.8*
COc1ccc(C(C)=O)cc1CN1CC=C(c2ccccc2)CC1 | -10.3 | -1.4 | 3.4 | -27.1 | 78.1*
CN1CCc2c([nH]c3ccccc23)C1 | -104.8 | -3.6 | 0.1 | -24.5 | 51.4*
COC(COC(N)=O)C1=C(N2CC2)C(=O)C(C)=C(N2CC2)C1=O (centres undefined) | 72.2* | ? | nt | nt | nt
CC1CN=C(NCc2ccncc2)S1 (centres undefined) | 24.2 | -3.2 | -0.1 | -3.9 | 2.2
O=C1CC(c2cccnc2)=NN1c1ccc(Cl)cc1Cl | -11.6 | -2.3 | -0.1 | 5.6 | 3.5
O=[N+]([O-])c1ccc(NCc2ccc(Cl)cc2)c2ccncc12 | -1.2 | 5.2 | -0.4 | -2.5 | 12.0
Cc1ccc(-n2c(/C=C\c3ccc(F)c(F)c3)nc3ccccc3c2=O)c(C)c1 | nt | nt | nt | 15.4 | nt
Cc1ccsc1C(=O)C1CCCN(Cc2cccc(-n3cccn3)c2)C1 (centres undefined) | -7.0 | -4.8 | 0.1 | 14.2 | -8.8
Cc1cc2c(C(F)(F)F)cc(=O)oc2c2c1NCCC2 | 2.8 | 0.5 | 19.9 | 4.8 | -17.6
O=c1c2ccccc2nc(/C=C/c2ccc(F)cc2)n1-c1ccccn1 | -4.2 | -4.3 | 0.3 | 7.1 | -16.7
O=C1Nc2ccccc2Sc2ccccc21 | -0.6 | -2.9 | -0.2 | -0.9 | 2.4
CN(C)C1(CNC(=O)Nc2ccc(Cl)c(Cl)c2)CCCCC1 | -15.2 | -2.0 | 2.6 | -33.8 | 54.3*
Cc1ccc(-n2c(O)c(C=N)c(=O)n(-c3ccc(C)cc3)c2=O)cc1 | -7.8 | 0.9 | 1.4 | -1.5 | -4.5
CC(C)Cc1nc2cccnc2n1C1CCNCC1 | nt | nt | 0.1 | 11.8 | nt
O=C(c1ccc2c(c1)N(Cc1c(F)cccc1Cl)C(=O)c1ccccc1S2)N1CCC2(CC1)OCCO2 | nt | nt | -0.5 | -0.7 | nt
O=c1[nH]c2ccccc2n1C1CCN(C(c2ccnc3ccccc23)c2nnnn2-c2ccc3c(c2)OCCO3)CC1 (centres undefined) | 50.4* | ? | nt | nt | nt
CCCCOc1ccc(CCN)cc1Cl | -20.3 | -5.7 | 2.9 | 3.1 | 41.8*
CNc1cc(N2CCNCC2)ccc1[N+](=O)[O-] | -4.7 | -0.4 | -0.3 | -10.8 | 0.3

Screening data from PubChem BioAssay.
